# Measurements from PubChem BioAssay.
# Values without a mark were called inactive. Calls of active or inactive are those of the source. Rule as the data show it, unless noted: active = inhibition above about 25%; inactive = the rest.
# Target: Nuclear receptor coactivator 1 (Homo sapiens) (UniProt Q15788)
# Assay: NCOA1 GAL4-fusion reporter inhibition – cell-based, luminescence, quadruplicate, confirmation (AID 588820;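 active = mean inhibition above 46.68%, the untreated control wells mean plus 3 SD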;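 also: 0% = DMSO wells and 100% = gossypol 36 µM treated wells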)
# Settings: HEK293 GAL4-SRC1 luciferase reporter, at 3.6 µM, active compounds read high
# Chain of Nuclear receptor coactivator 1 (Homo sapiens) (Q15788 whole entry, looked up, the tested form may be a part): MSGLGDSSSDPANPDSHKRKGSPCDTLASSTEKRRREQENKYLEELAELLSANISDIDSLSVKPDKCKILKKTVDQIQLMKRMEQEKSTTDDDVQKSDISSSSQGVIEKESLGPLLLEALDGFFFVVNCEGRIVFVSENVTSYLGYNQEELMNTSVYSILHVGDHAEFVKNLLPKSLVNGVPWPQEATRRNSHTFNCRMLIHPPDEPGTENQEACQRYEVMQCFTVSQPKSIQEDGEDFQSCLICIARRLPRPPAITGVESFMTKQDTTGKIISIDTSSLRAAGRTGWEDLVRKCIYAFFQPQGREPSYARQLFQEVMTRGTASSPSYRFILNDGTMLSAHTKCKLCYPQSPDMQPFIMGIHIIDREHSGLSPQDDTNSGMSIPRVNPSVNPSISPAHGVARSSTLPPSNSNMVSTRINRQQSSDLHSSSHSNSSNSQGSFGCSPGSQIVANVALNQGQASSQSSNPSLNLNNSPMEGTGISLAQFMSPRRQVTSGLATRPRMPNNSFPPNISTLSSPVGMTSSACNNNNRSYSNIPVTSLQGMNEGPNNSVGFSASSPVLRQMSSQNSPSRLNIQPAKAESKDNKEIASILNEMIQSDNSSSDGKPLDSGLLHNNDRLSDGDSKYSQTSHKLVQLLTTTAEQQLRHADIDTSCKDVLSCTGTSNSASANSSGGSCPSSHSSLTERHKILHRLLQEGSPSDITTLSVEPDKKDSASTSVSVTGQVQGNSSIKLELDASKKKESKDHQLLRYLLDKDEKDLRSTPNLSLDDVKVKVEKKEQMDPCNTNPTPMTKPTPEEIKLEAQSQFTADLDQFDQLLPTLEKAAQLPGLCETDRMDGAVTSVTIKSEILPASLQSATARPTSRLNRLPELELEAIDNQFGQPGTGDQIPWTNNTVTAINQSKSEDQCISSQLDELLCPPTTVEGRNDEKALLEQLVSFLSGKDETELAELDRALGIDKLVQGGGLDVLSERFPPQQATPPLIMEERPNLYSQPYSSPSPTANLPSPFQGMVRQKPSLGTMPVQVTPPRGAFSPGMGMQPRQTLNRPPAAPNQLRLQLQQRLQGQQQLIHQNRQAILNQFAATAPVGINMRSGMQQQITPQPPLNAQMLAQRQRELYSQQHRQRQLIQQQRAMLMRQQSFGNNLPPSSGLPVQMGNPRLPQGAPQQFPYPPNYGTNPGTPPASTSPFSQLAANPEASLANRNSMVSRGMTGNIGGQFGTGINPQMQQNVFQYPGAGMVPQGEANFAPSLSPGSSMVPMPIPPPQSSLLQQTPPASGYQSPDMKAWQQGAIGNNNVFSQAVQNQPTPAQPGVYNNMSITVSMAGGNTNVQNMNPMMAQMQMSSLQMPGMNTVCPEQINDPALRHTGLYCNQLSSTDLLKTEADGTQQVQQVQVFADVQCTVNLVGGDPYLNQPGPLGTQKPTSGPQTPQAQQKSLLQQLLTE
row,SMILES,inhibition
1,Cc1cc(C)nc(SCC(=O)Nc2ccnc3ccccc23)n1,-7.31%
2,CC(C)(C)NC(=O)CSc1nc2ccc(NC(=O)CSc3nnnn3Cc3ccccc3)cc2s1,3.45%
3,CCCCCCCCCCCCCCCCCCNc1ccn(C2OC(COP(=O)(O)OCC3OC(n4cc(F)c(=O)[nH]c4=O)CC3O)C(O)C2O)c(=O)n1 (stereo not given),51% (active)
4,OCCNc1ncnc2ccc(Br)cc12,29.2%
5,O=C(N/N=C/c1ccc(O)cc1O)/C(=C/c1ccccc1)CCO,31.7%
6,CCCNC(=O)c1nnsc1S(=O)(=O)c1ccc(Cl)cc1,-64.8%
7,CCCCC(=O)NC(c1cccs1)c1cc(Cl)c2cccnc2c1O (stereo not given),27.5%
8,O=C(N/N=C/c1cc(Cl)ccc1O)c1ccc(Br)cc1,23.3%
9,CCn1ccnc1CN(C)Cc1cn[nH]c1-c1ccc(OC)c(F)c1,34.3%
10,Cc1cc(CNC(=O)c2cccc([N+](=O)[O-])c2C)c2ccccc2n1,16%
11,CC(C)(C)OC(=O)NCCCC[C@H](NC(=O)c1nc[nH]c1C(=O)N[C@@H](CCCCNC(=O)OC(C)(C)C)C(=O)OC(C)(C)C)C(=O)OC(C)(C)C,-34.5%
12,CCOC(=O)C(=Cc1cc(=O)c(OC)co1)C(=O)OCC,-0.65%
13,O=c1[nH]c(=O)n([C@H]2C[C@H](O)[C@@H](CO)O2)cc1F,46%
14,COc1cc2oc(=O)cc(-c3ccc(-c4ccc(CO)cc4)cc3)c2c(OC)c1OC,32.9%
15,CCCCC(=O)OCC(=O)C1(O)Cc2c(O)c3c(c(O)c2C(OC2CC(NC(=O)C(F)(F)F)C(O)C(C)O2)C1)C(=O)c1c(OC)cccc1C3=O (stereo not given),29.3%
16,CC(C)(C)C(=O)NC(=S)NNC(=O)c1sc2ccccc2c1Cl,-1.3%
17,COC(=O)c1ccc2nc(Nc3nc4ccc(F)cc4s3)sc2c1,-36.1%
18,NC(=O)c1cc(Sc2ccccc2)nc2ccccc12,34.4%
19,NC(=O)N=Nc1c2[nH]c3ccccc3nc-2c2ccccc12,-11.8%
20,CC(=O)N1c2ccc(S(=O)(=O)NCC3CCC(C(=O)Nc4cccc(C)n4)CC3)cc2CC1C (stereo not given),-11.2%

row,SMILES,inhibition
1,COc1ccc(CNc2nn3c(-c4cccc(C(=O)N(C)C)c4)cnc3s2)cc1,51.7% (active)
2,CN(Cc1c(C(=O)N/N=C/c2ccccc2O)nnn1-c1nonc1N)C1CCCCC1,59.7% (active)
3,CCc1ccc2[nH]c3nc(N/N=C/c4cccc(O)c4)nnc3c2c1,22.6%
4,CCN(CC)CCNc1ccc(C)c2sc3ccc(O)cc3c(=O)c12,50% (active)
5,COc1cccc(/C=N/NC(=O)c2cc3c(OC)cccc3[nH]2)c1O,37.1%
6,Cc1cc(/C=C2\Cc3ccccc3C2=O)c(C)n1-c1ccccc1,20.5%
7,O=C(NN=C(c1ccccc1)c1ccccn1)c1ccccc1,36.7%
8,O=C(COc1ccccc1O)NNc1ccccc1,-12.2%
9,O=C(CCc1ccccc1)NC(c1cccs1)c1cc(Cl)c2cccnc2c1O (stereo not given),45%
10,COc1cc(C(=O)N/N=C(\c2ccccc2)c2ccccn2)cc(OC)c1OC,28.5%
11,CCN1CCN(c2ccc(Nc3ccnc4ccccc34)cc2)CC1,40.1%
12,COC(=O)c1cc2c(n1S(=O)(=O)c1ccc(C)cc1)C(=O)C(=O)c1[nH]cc(C(=O)OCc3ccccc3)c1-2,81.9% (active)
13,COc1cc(-c2cc3nc4ccccc4n3c(N)c2C#N)cc(OC)c1OC,-42.6%
14,COc1ccc(O)c(/C=N/NC(=O)c2c(C)nnn2-c2nonc2N)c1,14.4%
15,CC(C)c1ccc(-c2csc3ncnc(N4CCN(C)CC4)c23)cc1,42.8%
16,Cc1cc(C)c2nc3nc(C)c(C)cc3c(N)c2c1,5.02%
17,O=C(Nc1ccc(N2CCN(C(=O)c3ccccc3F)CC2)cc1)c1cncc(Br)c1,34.5%
18,COc1ccc(-c2nsc3c(N4CCCCC4)ncnc23)cc1,1.39%
19,Cc1cccc(/C=N/Nc2ccc3ccccc3n2)c1,-80.5%
20,CC(=O)NC(c1ccc(C)cc1)c1cc(Cl)c2cccnc2c1O (stereo not given),36.4%

# Test system: not listed separately
# Assay: repression of VP16-driven luciferase reporter – cell-based, luminescence, high throughput, counter-screen for SRC1 inhibitor project (AID 588824)
# Settings: cell-based VP16 transactivation luciferase luminescence; at 3.6 µM; active compounds read high
row,SMILES,inhibition
1,Cc1cc(C)nc(SCC(=O)Nc2ccnc3ccccc23)n1,31.7% (active)
2,CC(C)(C)NC(=O)CSc1nc2ccc(NC(=O)CSc3nnnn3Cc3ccccc3)cc2s1,26.4% (active)
3,CCCCCCCCCCCCCCCCCCNc1ccn(C2OC(COP(=O)(O)OCC3OC(n4cc(F)c(=O)[nH]c4=O)CC3O)C(O)C2O)c(=O)n1 (stereo not given),31.2% (active)
4,OCCNc1ncnc2ccc(Br)cc12,16.2%
5,O=C(N/N=C/c1ccc(O)cc1O)/C(=C/c1ccccc1)CCO,24%
6,CCCNC(=O)c1nnsc1S(=O)(=O)c1ccc(Cl)cc1,5.6%
7,CCCCC(=O)NC(c1cccs1)c1cc(Cl)c2cccnc2c1O (stereo not given),49.9% (active)
8,O=C(N/N=C/c1cc(Cl)ccc1O)c1ccc(Br)cc1,38.4% (active)
9,CCn1ccnc1CN(C)Cc1cn[nH]c1-c1ccc(OC)c(F)c1,28% (active)
10,Cc1cc(CNC(=O)c2cccc([N+](=O)[O-])c2C)c2ccccc2n1,35.8% (active)
11,CC(C)(C)OC(=O)NCCCC[C@H](NC(=O)c1nc[nH]c1C(=O)N[C@@H](CCCCNC(=O)OC(C)(C)C)C(=O)OC(C)(C)C)C(=O)OC(C)(C)C,-3.49%
12,CCOC(=O)C(=Cc1cc(=O)c(OC)co1)C(=O)OCC,53.4% (active)
13,O=c1[nH]c(=O)n([C@H]2C[C@H](O)[C@@H](CO)O2)cc1F,35.4% (active)
14,COc1cc2oc(=O)cc(-c3ccc(-c4ccc(CO)cc4)cc3)c2c(OC)c1OC,32.5% (active)
15,CCCCC(=O)OCC(=O)C1(O)Cc2c(O)c3c(c(O)c2C(OC2CC(NC(=O)C(F)(F)F)C(O)C(C)O2)C1)C(=O)c1c(OC)cccc1C3=O (stereo not given),16.3%
16,CC(C)(C)C(=O)NC(=S)NNC(=O)c1sc2ccccc2c1Cl,-6.4%
17,COC(=O)c1ccc2nc(Nc3nc4ccc(F)cc4s3)sc2c1,-19.9%
18,NC(=O)c1cc(Sc2ccccc2)nc2ccccc12,16%
19,NC(=O)N=Nc1c2[nH]c3ccccc3nc-2c2ccccc12,48.8% (active)
20,CC(=O)N1c2ccc(S(=O)(=O)NCC3CCC(C(=O)Nc4cccc(C)n4)CC3)cc2CC1C (stereo not given),21.6%

row,SMILES,inhibition
1,COc1ccc(CNc2nn3c(-c4cccc(C(=O)N(C)C)c4)cnc3s2)cc1,33.5% (active)
2,CN(Cc1c(C(=O)N/N=C/c2ccccc2O)nnn1-c1nonc1N)C1CCCCC1,59.8% (active)
3,CCc1ccc2[nH]c3nc(N/N=C/c4cccc(O)c4)nnc3c2c1,59.5% (active)
4,CCN(CC)CCNc1ccc(C)c2sc3ccc(O)cc3c(=O)c12,31.8% (active)
5,COc1cccc(/C=N/NC(=O)c2cc3c(OC)cccc3[nH]2)c1O,26% (active)
6,Cc1cc(/C=C2\Cc3ccccc3C2=O)c(C)n1-c1ccccc1,-2.62%
7,O=C(NN=C(c1ccccc1)c1ccccn1)c1ccccc1,43.1% (active)
8,O=C(COc1ccccc1O)NNc1ccccc1,29.2% (active)
9,O=C(CCc1ccccc1)NC(c1cccs1)c1cc(Cl)c2cccnc2c1O (stereo not given),45.9% (active)
10,COc1cc(C(=O)N/N=C(\c2ccccc2)c2ccccn2)cc(OC)c1OC,21.9%
11,CCN1CCN(c2ccc(Nc3ccnc4ccccc34)cc2)CC1,42.5% (active)
12,COC(=O)c1cc2c(n1S(=O)(=O)c1ccc(C)cc1)C(=O)C(=O)c1[nH]cc(C(=O)OCc3ccccc3)c1-2,93.2% (active)
13,COc1cc(-c2cc3nc4ccccc4n3c(N)c2C#N)cc(OC)c1OC,-12.8%
14,COc1ccc(O)c(/C=N/NC(=O)c2c(C)nnn2-c2nonc2N)c1,12%
15,CC(C)c1ccc(-c2csc3ncnc(N4CCN(C)CC4)c23)cc1,32.9% (active)
16,Cc1cc(C)c2nc3nc(C)c(C)cc3c(N)c2c1,48% (active)
17,O=C(Nc1ccc(N2CCN(C(=O)c3ccccc3F)CC2)cc1)c1cncc(Br)c1,48% (active)
18,COc1ccc(-c2nsc3c(N4CCCCC4)ncnc23)cc1,-6.65%
19,Cc1cccc(/C=N/Nc2ccc3ccccc3n2)c1,-55%
20,CC(=O)NC(c1ccc(C)cc1)c1cc(Cl)c2cccnc2c1O (stereo not given),29.6% (active)
